Measured values from PubChem BioAssay AID2289 (National Center for Advancing Translational Sciences (NCATS), 2010).
Where “and” joins values, the source holds several entries; their conditions need not be identical. Equal entries are not always repeated. Among all 340,000 compounds or so, about 3,300 (0.97%) were called active. Roughly 9% stayed inconclusive and do not appear here. The call rests on the fitted dose curve; in most records, active means well fitted inhibition curve with a large enough effect; inconclusive means small, poorly fitted or top-dose-only effect, or effect the other way; inactive means flat fitted curve, though single readings scatter. This is one part of the list.

assay: qHTS Assay for Modulators of miRNAs and/or Inhibitors of miR-21; conditions: HeLa miR-21-FLuc reporter, luciferase luminescence, 48 h; actives lower the signal; further: nearly all actives have a fitted effect of over 55% in size
Summary of the method: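 Using DMEM plus 10% FBS, HeLa miR-21-FLuc cells are incubated with test compounds (final up to about 40uM) for 48 hours; firefly luciferase signal is then imaged following reagent-mediated lysis.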
Potency means the concentration at half of the fitted maximal effect.

Potency, active:
CCCCOc1ccc(-c2cnc3ccccc3n2)cc1 0.656 µM
Cc1cc(C)cc(C(=O)NC(=S)Nc2ccc3c(c2)OCCO3)c1 7.36 µM
Cc1ccc2cc(NC(=O)c3cccc(F)c3)ccc2n1 0.464 µM
O=[N+]([O-])c1cccc2ccc(/C=C/c3ccc(F)cc3)nc12 7.36 µM
O=c1[nH]c(/C=C/c2ccc(Br)cc2)nc2ccccc12 0.369 µM
Nc1c(C(=O)N2CCCC2)sc2nc(-c3ccccc3)ccc12 3.69 µM
O=C(O)c1cccc(N/N=C/c2ccc(-c3ccccc3)cc2)c1 0.147 µM
COCCNC(=O)c1ccc2c(Cl)c3c(nc2c1)CCC3 5.85 µM
COc1cc(SC)ccc1C(=O)Nc1ccc2ncccc2c1 0.369 µM
Cc1ccsc1C(=O)OCC(=O)NCCC1=CCCCC1 18.5 µM
O=C(Nc1cccc(F)c1)c1ccc(-c2ccccc2Cl)o1 2.93 µM
O=C(c1ccccc1)c1c(O)nc(-c2ccccc2)n(-c2ccccc2)c1=O 13.1 µM
CCOc1ccc(N2Nc3n[nH]c(N)c3N2)cc1 16.5 µM
CCn1c(C)cc(/C=C2/SC(=O)N(C(C)C(=O)OC)C2=O)c1C (stereo not given) 2.07 µM
COc1ccc2c(CC(=O)N3CCc4ccccc43)coc2c1 2.93 µM
CCOC(=O)C1(Cc2cccc(OC)c2)CCCN(C(=O)CCN2CCCO2)C1 (stereo not given) 5.85 µM
COc1cccc2cc(-c3ccccc3)c(=O)oc12 1.65 µM
CC(C)=CCN1CCN(Cc2cnc(N3CCOCC3)s2)CC1CCO (stereo not given) 1.65 µM
Clc1ccc(/C=N/Nc2ncnc3nc[nH]c23)cc1 1.65 µM
Fc1ccccc1Nc1nc2c(s1)CCc1ccccc1-2 0.464 µM
COC(=O)c1c(C)[nH]c(C(=O)OCc2ccc(F)cc2)c1C 2.07 µM
C/C(CC(=O)Nc1cc(C)cc(C)c1)=N\NC(=O)c1ccccn1 4.65 µM
C=CCOc1cccc(/C=C/c2nc3ccccc3c(=O)[nH]2)c1 0.826 µM
Cc1cc(N)ccc1N=Nc1c(C)n(C)n(-c2ccccc2)c1=O 14.7 µM
N/C(=N\OC(=O)c1ccco1)c1ccc(Cl)cc1 4.65 µM
Cc1cc(CC(C)C)n(-c2nc3ccccc3c(=O)n2OCC(=O)N(C)C)n1 18.5 µM
CCC(=O)Nc1ccc(-c2csc(C)n2)cc1 7.36 µM
CCc1cccc(C)c1NC(=O)Cn1nc(C)n2cccc2c1=O 4.65 µM
C=CCn1c(=O)c(C(=O)Nc2ccccc2S(N)(=O)=O)c(O)c2ccccc21 4.65 µM
COc1ccc(/C(C)=N/Nc2ccccc2Cl)c(O)c1 8.26 µM
CN(C)S(=O)(=O)Oc1cccc(C(=O)Nc2ccccc2Cl)c1 8.26 µM
O=C(c1ccc(-c2ccc(Cl)cc2Cl)o1)N1CCOCC1 7.36 µM
COC(=O)c1ccc(COn2nnc3ccccc32)cc1 1.31 µM
Cc1cc(C)c(C#N)c(SCC(=O)Nc2ccc3c(c2)OCO3)n1 3.29 µM
C/C(=N\NC(=O)COc1ccccc1F)c1cc2ccccc2o1 8.26 µM
CNC(=O)c1ccc2nc(CCc3ccccc3)oc2c1 5.85 µM
Cc1ccccc1Cn1nnc(-c2ccc3c(c2)OCO3)n1 16.5 µM
COc1ccc(-c2nc3c(Br)c(N)c(Br)cc3o2)cc1 2.07 µM
c1ccc(CSCc2nc3ccccc3[nH]2)cc1 7.36 µM
COc1cccc(CNc2nc3nc(C)c(Cl)c(C)n3n2)c1 10.4 µM
CCc1cc(C(=O)NNC(=S)Nc2ccccc2C)cs1 2.07 µM
CCN1CCN(c2ccc(NC(=O)c3ccccc3F)cc2Cl)CC1 2.93 µM
Cc1scc(C(=O)N/N=C/c2ccc(Cl)s2)c1C 1.65 µM
O=C(N/N=C/c1cccc(F)c1)NC1CCCCC1 16.5 µM
Cc1ccc2c(CN3CCC(C)CC3)cc(=O)oc2c1 5.21 µM
NS(=O)(=O)c1ccc(N/N=C/C=C/c2ccccc2[N+](=O)[O-])cc1 3.29 µM
Cc1cccn2c1nc(=S)n2C(=O)c1ccco1 1.04 µM
COc1cc(/C=C/c2nc3ccccc3s2)cc(OC)c1O 13.1 µM
O=C(N/N=C/C(Cl)=C\c1ccccc1)c1cccs1 1.85 µM
O=C(COc1ccc(Cl)cc1Cl)c1ccc[nH]1 10.4 µM
COc1ccc(-c2nn(-c3ccccc3)cc2C#N)cc1 4.14 µM
Cc1ccc(CNc2ccc3c(c2)ncn3C(C)C)cc1 3.29 µM
O=C(Nc1cccc2ccccc12)N1N=CCC1c1ccccc1 (stereo not given) 6.56 µM
CC(=O)Cn1cnc2sc(-c3ccccc3)cc2c1=O 4.14 µM
COc1ccc(C(=O)N/N=C(/C)c2ccc(N3CCCCC3)cc2)cc1 8.26 µM
CCNc1nc(NCC)nc(N/N=C/c2ccc(O)c(O)c2)n1 18.5 µM
CCOC(=O)c1csc(-c2sccc2Br)n1 0.521 µM
Cc1cc(O)c(C2=Nc3ccccc3SC(c3ccc(Cl)cc3)C2)c(=O)o1 (stereo not given) 1.65 µM
Cc1ccc2c3c([nH]c2c1C)-c1nonc1CC3 7.36 µM
Cc1ccc(-n2c(C)cc(/C=C3\SC(=O)NC3=O)c2C)cc1 1.47 µM
COc1ccc(-n2c(C)cc(/C=C3\SC(=O)NC3=O)c2C)cc1 5.85 µM
O=C1NC(=S)N/C1=C\c1ccc(N2CCOCC2)cc1 13.1 µM
Cc1cc(N2CCOCC2)ccc1/C=C1/SC(=O)NC1=O 4.65 µM
Cc1ccc(/C=N/NC(=O)CSc2nc3ccccc3o2)cc1 11.7 µM
CCOc1cccc2cc(-c3csc(NC(=O)CCC(=O)NCCCN4CCC(C)CC4)n3)c(=O)oc12 1.17 µM
CN(C)c1oc(/C=C/c2ccccc2)nc1C#N 5.85 µM
COc1ccccc1/C=C/c1nc(C#N)c(N(C)C)o1 927 nM and 1.65 µM
CCOc1ccc(/C=C/c2nc(C#N)c(N(C)C)o2)cc1 0.329 µM
COc1ccc(Nc2oc(/C=C/c3ccccc3OC)nc2C#N)cc1 13.1 µM
CCN1C(=O)/C(=C/C=C2/SCCN2C)SC1=S 0.185 µM
CCCCN1C(=O)/C(=C/C=C2\SCCN2C)SC1=S 5.21 µM
CN1C(=O)/C(=C/C=C2\SCCN2C)SC1=S 0.464 µM
Cc1nc(NC(=O)c2cc3c(s2)CCCCC3)sc1C(=O)N(C)C 7.36 µM
Fc1cccc(C2NN=C(c3ccccc3)S2)c1 (stereo not given) 0.585 µM
O=C1NN(c2ccccc2)C(=O)/C1=C/c1coc2ccccc2c1=O 4.65 µM
CC1CCCCN1Cc1c(O)ccc2c(=O)c(-c3ccc(Cl)cc3)coc12 (stereo not given) 18.5 µM
COc1ccc(-c2cc(COc3ccccc3)on2)cc1 9.27 µM
Fc1ccc(OCc2cc(-c3ccccc3)no2)cc1 4.14 µM
CCCCNC(=O)c1nnn(-c2ccccc2)c1N 16.5 µM
CCN=C1S/C(=C\c2ccc(-c3cccc(C(=O)O)c3)o2)C(=O)N1CC 0.656 µM
CC(C)N1C(=O)S/C(=C\c2ccc(-c3ccc(Cl)c(C(=O)O)c3)o2)C1=O 0.293 µM
COC(=O)C(C)N1C(=O)S/C(=C\c2ccc(-c3ccc(C(=O)O)cc3C)o2)C1=O (stereo not given) 6.56 µM
C#CCN1C(=O)S/C(=C\c2ccc(-c3ccc(C(=O)O)cc3C)o2)C1=O 3.29 µM
COc1ccc(OC)c2c(N3CC(C)OC(C)C3)cc(C(F)(F)F)nc12 (stereo not given) 6.56 µM
O=C(Nc1ccccn1)c1sc2cccc(F)c2c1Cl 0.165 µM
Brc1cc(Br)c2nc(-c3ccc(N4CCOCC4)cc3)ccc2c1 14.7 µM
N#C/C(=C\c1cccnc1)c1nc2c(s1)CCCC2 2.61 µM
CCc1ccc(NC(=O)CSc2nncn2-c2cccnc2)cc1 16.5 µM
CCc1ccc(NC(=O)CSc2ccc3nc(-c4ccc(OC)cc4)cn3n2)cc1 0.736 µM
Cc1cc(NC(=O)CCSc2ccccc2)ccc1Br 16.5 µM
CCc1ccc(NC(=O)CSc2ccccn2)cc1 10.4 µM
Cc1ccc(NC(=O)CCSc2ccccn2)cc1 4.14 µM
Cc1cc(OCC(=O)N2CCCCCC2)ccc1[N+](=O)[O-] 5.85 µM
Cc1ccc(NC(=O)c2sccc2C)cc1[N+](=O)[O-] 4.14 µM
O=C(CCc1ccccc1)Nc1ccccc1[N+](=O)[O-] 14.7 µM
O=C(NC(=S)Nc1ccccc1[N+](=O)[O-])c1ccccc1 9.27 µM
O=C(Nc1ccccn1)Nc1ccccc1[N+](=O)[O-] 9.27 µM
Cc1ccc(NC(=O)c2ccc(C(C)(C)C)cc2)cc1[N+](=O)[O-] 5.21 µM
CC(C)COc1ccc(C(=O)Nc2ccccc2[N+](=O)[O-])cc1 8.26 µM
Cc1cc(NC(=O)c2ccccc2[N+](=O)[O-])ccc1Br 7.36 µM
Cc1ccc(NC(=O)C2C3CCCCC32)cc1[N+](=O)[O-] (stereo not given) 13.1 µM
O=C(Nc1ccccn1)c1cc2cc([N+](=O)[O-])ccc2s1 0.826 µM
CC(C)(C)c1ccc(NC(=O)c2ccccc2)c([N+](=O)[O-])c1 0.736 µM
CC(C)(C)c1cc(NC(=O)c2cccc([N+](=O)[O-])c2)no1 1.47 µM
CC(C)(C)c1ccc(C(=O)Nc2ccc([N+](=O)[O-])cn2)cc1 0.464 µM
